# Test results: PubChem BioAssay (NCATS)
# Unmarked numbers belong to inactive results. Records with an inconclusive call do not appear. Where a call stands in place of a potency, no number is given. Active and inactive are the calls of the source. Unless noted, calls follow the shape of the dose curve; as a rule, active = well fitted curve in the direction sought with a large enough effect; inconclusive = small, poorly fitted or top-dose-only effect, or another doubt; inactive = no such curve, though single readings can be large; an effect the other way counts as inactive or inconclusive.
# What was measured:
# [1] = qHTS for Inhibitors of Plasmodium falciparum (CP250) proliferation (AID 504320)
# Procedure, shortened: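 Erythrocytes infected with P. falciparum line (0.3% parasitemia, 2.5% hematocrit final) incubated with compounds 72 h at 37 °C, 5% CO2; SYBR Green lysis buffer added, fluorescence read next day. Normalized to 0.29 uM artemisinin and DMSO.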
# [2] = biological target: Atrial natriuretic peptide receptor 1 (Homo sapiens) (UniProt P16066); assay: Natriuretic polypeptide receptor (hNpr1) antagonism - Pilot CMLD screen (AID 1347052; calls by dose curve;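 also: HEK293 cells with hNpr1 stimulated by hNppA peptide at 0.1 nM; cGMP level read as GloSensor luciferase luminescence after agonist stimulation; series mostly up to about 9.2 µM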)
# Atrial natriuretic peptide receptor 1 (Homo sapiens), sequence (P16066 whole entry, looked up): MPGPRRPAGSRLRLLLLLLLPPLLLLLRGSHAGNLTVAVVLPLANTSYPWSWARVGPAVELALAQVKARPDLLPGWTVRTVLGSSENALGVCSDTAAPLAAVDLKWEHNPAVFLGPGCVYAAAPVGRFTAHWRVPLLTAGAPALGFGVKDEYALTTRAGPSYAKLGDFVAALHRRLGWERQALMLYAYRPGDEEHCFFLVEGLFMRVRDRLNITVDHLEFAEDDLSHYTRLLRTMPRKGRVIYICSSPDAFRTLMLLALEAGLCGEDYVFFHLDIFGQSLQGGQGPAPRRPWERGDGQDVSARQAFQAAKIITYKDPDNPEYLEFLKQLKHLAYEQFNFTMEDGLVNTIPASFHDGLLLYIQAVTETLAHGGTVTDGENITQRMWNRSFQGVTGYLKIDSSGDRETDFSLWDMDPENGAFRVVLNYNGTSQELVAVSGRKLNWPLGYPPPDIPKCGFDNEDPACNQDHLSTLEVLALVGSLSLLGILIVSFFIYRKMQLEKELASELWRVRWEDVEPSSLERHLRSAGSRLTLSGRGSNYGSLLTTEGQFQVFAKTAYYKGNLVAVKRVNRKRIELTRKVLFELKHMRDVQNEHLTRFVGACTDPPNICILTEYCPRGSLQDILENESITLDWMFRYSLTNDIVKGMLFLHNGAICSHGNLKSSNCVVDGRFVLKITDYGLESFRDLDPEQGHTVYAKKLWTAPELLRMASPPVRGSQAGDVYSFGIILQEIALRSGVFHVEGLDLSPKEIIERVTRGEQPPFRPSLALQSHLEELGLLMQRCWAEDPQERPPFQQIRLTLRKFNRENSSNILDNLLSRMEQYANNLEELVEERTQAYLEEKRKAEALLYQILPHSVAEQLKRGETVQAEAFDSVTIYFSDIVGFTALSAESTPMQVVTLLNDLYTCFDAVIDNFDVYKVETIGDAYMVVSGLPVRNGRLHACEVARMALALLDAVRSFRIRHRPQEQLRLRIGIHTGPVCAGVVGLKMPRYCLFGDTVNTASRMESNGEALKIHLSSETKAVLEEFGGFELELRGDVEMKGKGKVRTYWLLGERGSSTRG
# [3] = biological target: Furin (Homo sapiens) (UniProt P09958); assay: Furin counterscreen qHTS for Zika virus inhibitors (AID 1347149);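 also: purified recombinant full-length human furin enzyme at 5 nM; fluorescence gain from furin cutting a BOC-RVRR-AMC peptide substrate over 15 min; top concentration of the series differs between compounds; nearly all actives have a fitted effect of over 70% in size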
# Furin (Homo sapiens), sequence (P09958 whole entry, looked up): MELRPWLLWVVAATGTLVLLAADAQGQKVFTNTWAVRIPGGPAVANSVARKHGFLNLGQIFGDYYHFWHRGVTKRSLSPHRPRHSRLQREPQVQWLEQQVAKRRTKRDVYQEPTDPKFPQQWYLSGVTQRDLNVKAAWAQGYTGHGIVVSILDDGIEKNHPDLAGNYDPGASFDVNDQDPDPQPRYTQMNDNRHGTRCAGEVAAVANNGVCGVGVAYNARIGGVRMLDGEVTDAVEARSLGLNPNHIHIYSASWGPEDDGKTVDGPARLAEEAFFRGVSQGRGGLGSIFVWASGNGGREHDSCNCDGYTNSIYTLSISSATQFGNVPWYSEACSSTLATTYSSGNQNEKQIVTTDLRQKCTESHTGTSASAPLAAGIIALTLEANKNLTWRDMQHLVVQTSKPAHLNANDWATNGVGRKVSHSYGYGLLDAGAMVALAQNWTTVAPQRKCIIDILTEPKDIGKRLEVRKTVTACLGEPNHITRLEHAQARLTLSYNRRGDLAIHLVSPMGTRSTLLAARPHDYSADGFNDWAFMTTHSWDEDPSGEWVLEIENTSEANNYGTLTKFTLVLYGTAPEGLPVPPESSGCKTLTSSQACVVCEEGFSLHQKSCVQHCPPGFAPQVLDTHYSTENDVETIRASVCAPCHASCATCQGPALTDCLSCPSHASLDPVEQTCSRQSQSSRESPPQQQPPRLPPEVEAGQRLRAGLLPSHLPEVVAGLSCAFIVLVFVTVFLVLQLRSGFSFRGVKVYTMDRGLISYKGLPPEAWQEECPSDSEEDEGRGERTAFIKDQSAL
# Procedure, shortened: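 Fluorogenic cleavage of BOC-RVRR-AMC (2 microM final, Km ~15 µM) was monitored (ex 340, em 450 nm) at 37C after 15 min RT preincubation of 5 nM furin with compounds in HEPES pH 7.0 buffer with CaCl2 and Triton X-100. Percent inhibition was fitted to a 4-parameter Hill curve.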
# [4] = biological target: Cytochrome P450 3A4 (Homo sapiens) (UniProt P08684); assay: qHTS Assay for Inhibitors and Substrates of Cytochrome P450 3A4 (AID 884); also: potency is read from the fitted curve at half-maximal effect; nearly all actives have a fitted effect of over 50% in size
# Cytochrome P450 3A4 (Homo sapiens), sequence (P08684 whole entry, looked up): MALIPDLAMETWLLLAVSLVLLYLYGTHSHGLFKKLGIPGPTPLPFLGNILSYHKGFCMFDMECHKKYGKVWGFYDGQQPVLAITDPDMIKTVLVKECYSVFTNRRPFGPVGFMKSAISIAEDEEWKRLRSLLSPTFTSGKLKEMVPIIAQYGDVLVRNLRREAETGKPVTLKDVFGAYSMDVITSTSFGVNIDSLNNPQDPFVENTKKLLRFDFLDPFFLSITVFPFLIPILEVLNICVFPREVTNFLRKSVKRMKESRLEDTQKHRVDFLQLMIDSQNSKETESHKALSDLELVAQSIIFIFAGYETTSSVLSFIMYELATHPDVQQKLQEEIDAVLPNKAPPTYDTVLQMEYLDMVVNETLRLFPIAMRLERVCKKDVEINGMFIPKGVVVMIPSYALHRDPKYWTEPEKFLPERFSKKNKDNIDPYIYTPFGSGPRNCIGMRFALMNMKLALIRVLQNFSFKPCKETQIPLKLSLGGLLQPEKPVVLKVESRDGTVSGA
# Procedure, shortened: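 20 nM human CYP3A4 with 25 uM Luciferin-PPXE (at KM) in 200 mM KPO4, preincubated 10 min with compound; NADPH regeneration started a 60 min RT reaction. Luciferin detected by luminescence, normalized to 57 uM ketoconazole as full inhibition.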
# [5] = biological target: Cytochrome P450 3A4 (Homo sapiens) (UniProt P08684); assay: qHTS Assay for Activators of Cytochrome P450 3A4 (AID 885); also: nearly all actives have a fitted effect of over 65% in size
# Procedure, shortened: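 Steps: enzyme/substrate mix dispensed; compound added, 10 min RT; NADPH regeneration solution added, 60 min RT; luciferin detection buffer stops reaction; 20 min later luminescence measured.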
compound,measurement,setting,value
COc1ccc(O[C@H]2C=C[C@@H](c3ccccc3)O[C@H]2CON=C(C)CCN2CCCCc3nc(C)c(C)cc32)cc1,Potency,[1],inactive
same,Potency,[2],inactive
CCCNC(=O)OC[C@H]1O[C@H](CCON=Cc2ccc(C(=O)N3[C@H](C(=O)OC)CC[C@H](C)[C@@H]3c3ccc(C)cc3)cc2)C=C[C@H]1Oc1ccc(OC)cc1,Potency,[1],inactive
same,Potency,[2],inactive
C[C@@H]1[C@H](c2ccccc2)c2cc3ccccc3nc2C(=O)C[C@@H]1C(=O)N1CCCC1,Potency,[1],inactive
same,Potency,[2],inactive
Cc1cc2c(c(=O)n1Cc1ccccc1)[C@H]1O[C@](c3ccsc3)(Cc3cc(C#N)ccc31)O2,Potency,[1],inactive
same,Potency,[2],inactive
COc1cccc([C@@H]2Oc3ccc(OC)cc3C(=O)[C@@H]2O)c1,Potency,[1],inactive
same,Potency,[2],inactive
O=C(N[C@H](c1ccccc1)C1CCCC=C1c1ccccc1)C(F)(F)F (stereo partly drawn),Potency,[1],inactive
same,Potency,[2],inactive
CC1=C[C@H]2c3ccccc3C[C@H]2CO[C@]12C(=O)N(Cc1ccc(Br)cc1)c1ccccc12,Potency,[1],inactive
same,Potency,[2],inactive
C[C@]12C[C@@](C)(C=C1C=Cc1ccccc1)C(=O)C[C@H]2c1ccccc1,Potency,[1],inactive
same,Potency,[2],inactive
O=C1N(CC2CC2)c2cccc(Br)c2[C@@]12O[C@H](COc1ccccc1)CC1=CCCC12 (stereo partly drawn),Potency,[1],inactive
same,Potency,[2],inactive
CCN1C(=NCC(C)C)NC(c2cccc(F)c2)C(C(=O)OC)=C1C (stereo not drawn),Potency,[1],inactive
same,Potency,[2],inactive
Cc1c(NS(=O)(=O)c2ccccc2)cc(C(C)C)c(O)c1S(=O)(=O)c1ccc(Cl)cc1,Potency,[3],inactive
C=CC[C@@]1(c2ccccc2)Oc2ccccc2-c2nc3ccccc3nc21,Potency,[1],inactive
same,Potency,[2],inactive
CCCCCCC#Cc1cc(OC)c(OC)cc1C(N1CC(C)c2ccccc21)N1CC(C)c2ccccc21 (stereo not drawn),Potency,[4],3.16 µM (active)
same,"activity change, positive = activation",[5],-88.3% [at 11.4 µM]
same,Potency,[2],inactive
COC(=O)C1=C(C)N(Cc2ccccc2)C(=NCCc2ccccn2)NC1c1cccc(F)c1 (stereo not drawn),Potency,[1],inactive
same,Potency,[2],inactive
